In PubChem BioAssay one finds composite z-score and z-score data, which are given here for five compounds.

The structures appear in SMILES notation. Calls of active or inactive are those of the source. Unless noted, no rule for the calls is given here.

In assay [1] the test system is Wnt5a (protein binding on small-molecule microarray). The assay is described as follows: Wnt5a binders on small-molecule microarray, primary screen, biophysical, 635/667 nm fluorescence (AID 1142).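 Also: fluorescence read at 667 nm with signal to noise per printed feature.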 The note with it: 635 nm fluorescence, higher = more signal.
Assay [2] is described as follows: cell viability in Huh7 cells, primary screen, cytotoxicity control for HCV replication inhibitor project, CellTiter-Glo luminescence, basal, 48 h (AID 1143).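 Also: Huh7 hepatoma cells carrying a hepatitis C replication reporter with no stimulus; test concentration not given here.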 The note with it: Huh7 HCV replicon, higher = more signal, called active from +8 up or from −8 down. (ATP-based viability assays read luminescence as a measure of living cells.)
A short description of assay [3]: P. aeruginosa biofilm formation inhibitors, primary screen, PAO1 strain, BacTiter-Glo luminescence, LB-PBS (AID 1144). The note with it: 12 h, higher = more signal.
Assay [4] can be described thus: CREB reporter modulators without forskolin, primary screen, cell-based, PC12, CRE-LacZ reporter, unstimulated (AID 1145). The note with it: no forskolin, luminescence, 4.5 h, higher = more signal, called active from +8 up or from −8 down.
The nature of assay [5]: CREB reporter modulators under forskolin, primary screen, cell-based, PC12, CRE-LacZ reporter, forskolin-stimulated (AID 1146).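 Also: PC12 cells with 6xCRE LacZ reporter stimulated by forskolin 10 µM; beta-galactosidase reporter signal reflecting CREB driven transcription.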 The note with it: luminescence, 4.5 h, higher = more signal, called active from +8 up or from −8 down.
Assay [6] deals with Streptavidin (Streptomyces avidinii) (UniProt P22629). The assay is described as follows: streptavidin binders on small-molecule microarray, primary screen, artefact control for SMM compound annotation, biophysical, 635/667 nm fluorescence (AID 1147).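 Also: signal reflects streptavidin binding to arrayed compounds as a control protein.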 The note with it: streptavidin binding, higher = more signal.
The nature of assay [7]: small-molecule binders of probe aInhba, primary screen, biochemical, small-molecule microarray, 635/667 nm fluorescence (AID 1148).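 Also: score merges 667nm spot fluorescence with signal-to-noise for antibody binding to printed compounds.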 The note with it: higher = more signal.
Assay [8] concerns the target Torsin-1A (Homo sapiens) (UniProt O14656). The assay is described as follows: torsin A binders from cell lysate, primary screen, small-molecule microarray, wild-type, 635/667 nm (AID 1149). The note with it: COS7 hTOR1A-WT lysate, 635 nm fluorescence, higher = more signal.
Assay [9] shares this target. Nature of the assay: small-molecule binders of mutant TOR1A in lysate, primary screen, cell lysate, small-molecule microarray, COS7 lysate, 635/667 nm fluorescence (AID 1150).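 Also: score pools 667 nm emission and signal to noise measuring lysate protein binding.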 The note with it: COS7 hTOR1A mutant lysate, 635 nm fluorescence, higher = more signal.
The test system of assay [10] is Sonic hedgehog protein (Shh). The assay is described as follows: small-molecule binders of Shh protein, primary screen, biochemical, small-molecule microarray, 635/667 nm fluorescence (AID 1151).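 Also: Shh protein binding to compounds spotted on small-molecule microarray slides; score combines spot fluorescence intensity with signal-to-noise across triplicate slides.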 The note with it: small-molecule microarray binding, 635 nm fluorescence; higher = more signal.
A short description of assay [11]: E. coli DRC41 culture turbidity changes, primary screen, E. coli filamentation inducer project, strain DRC41, OD650, 48 h (AID 1152).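 Also: E. coli MC1000 strain DRC41 lacking acrAB efflux pump and sulA.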 The note with it: E. coli DRC41 (acrAB sulA), higher = more signal, called active from +8 up or from −8 down.
Assay [12] can be described thus: small-molecule binders of probe aLefty1, primary screen, biochemical, small-molecule microarray, 635/667 nm fluorescence (AID 1153).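 Also: score merges spot fluorescence with signal-to-noise ratio from the scanned slide images.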 The note with it: higher = more signal.
The nature of assay [13]: PSAC antagonists in infected red cells, primary screen, cell-based, P. falciparum Indochina, OD700, 1 h (AID 1154). The note with it: P. falciparum Indochina infected RBC osmotic lysis, higher = more signal, called active from +8 up or from −8 down.
A short description of assay [14]: PSAC antagonists in infected red cells, primary screen, cell-based, P. falciparum Indochina, OD700, 2 h (AID 1155).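 Also: lysis reports solute entry through the parasite surface anion channel PSAC; channel blockers reduce lysis of infected cells.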 The note with it: P. falciparum Indochina infected erythrocytes, osmotic lysis OD700; higher = more signal, called active from +8 up or from −8 down.
Assay [15] is described as follows: osmotic lysis modulators in infected erythrocytes, primary screen, PSAC antagonist project, cell-based, P. falciparum Indochina, OD700, 3 h (AID 1156). The note with it: higher = more signal, called active from +8 up or from −8 down.
Assay [16] is described as follows: PSAC antagonists in infected red cells, primary screen, cell-based, P. falciparum Indochina, OD700, 18 h (AID 1157). The note with it: P. falciparum Indochina infected erythrocytes, osmotic lysis OD700, 18 h; higher = more signal, called active from +8 up or from −8 down.
A short description of assay [17]: modulators of S6 phosphorylation in cells, primary screen, cell-based, A549, cytoblot, luminescence, serum-stimulated (AID 1158).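 Also: serum-stimulated A549 lung adenocarcinoma cells; signal is phosphorylated S6 detected by cytoblot immunostaining with HRP secondary.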 The note with it: A549 phospho-S6 cytoblot, 5 h, higher = more signal.
The target of assay [18] is NADPH oxidase 2 (Homo sapiens) (UniProt P04839). The assay is described as follows: NOX2-dependent H2O2 signal modulators, primary screen, NOX inhibitor project, cell-based, HEK293-NOX2, PMA-stimulated, Amplex Red fluorescence (AID 1159). Also: test concentration not given here. The note with it: 45 min, higher = more signal, called active from +8 up or from −8 down.
Assay [19] deals with NADPH oxidase 4 (Homo sapiens) (UniProt Q9NPH5). The assay is described as follows: NOX4-dependent H2O2 signal modulators, primary screen, NOX inhibitor project, cell-based, HEK293-NOX4, tetracycline-induced, Amplex Red fluorescence (AID 1160). The note with it: 45 min, higher = more signal, called active from +8 up or from −8 down.
Assay [20] deals with NADPH oxidase 5 (Homo sapiens) (UniProt Q96PH1). Nature of the assay: NOX5-dependent H2O2 signal modulators, primary screen, NOX inhibitor project, cell-based, HEK293-NOX5, Amplex Red fluorescence (AID 1161). The note with it: HEK293-NOX5, ionomycin, 45 min, higher = more signal.
Sequence of NADPH oxidase 5 (Homo sapiens) (Q96PH1 whole entry, looked up): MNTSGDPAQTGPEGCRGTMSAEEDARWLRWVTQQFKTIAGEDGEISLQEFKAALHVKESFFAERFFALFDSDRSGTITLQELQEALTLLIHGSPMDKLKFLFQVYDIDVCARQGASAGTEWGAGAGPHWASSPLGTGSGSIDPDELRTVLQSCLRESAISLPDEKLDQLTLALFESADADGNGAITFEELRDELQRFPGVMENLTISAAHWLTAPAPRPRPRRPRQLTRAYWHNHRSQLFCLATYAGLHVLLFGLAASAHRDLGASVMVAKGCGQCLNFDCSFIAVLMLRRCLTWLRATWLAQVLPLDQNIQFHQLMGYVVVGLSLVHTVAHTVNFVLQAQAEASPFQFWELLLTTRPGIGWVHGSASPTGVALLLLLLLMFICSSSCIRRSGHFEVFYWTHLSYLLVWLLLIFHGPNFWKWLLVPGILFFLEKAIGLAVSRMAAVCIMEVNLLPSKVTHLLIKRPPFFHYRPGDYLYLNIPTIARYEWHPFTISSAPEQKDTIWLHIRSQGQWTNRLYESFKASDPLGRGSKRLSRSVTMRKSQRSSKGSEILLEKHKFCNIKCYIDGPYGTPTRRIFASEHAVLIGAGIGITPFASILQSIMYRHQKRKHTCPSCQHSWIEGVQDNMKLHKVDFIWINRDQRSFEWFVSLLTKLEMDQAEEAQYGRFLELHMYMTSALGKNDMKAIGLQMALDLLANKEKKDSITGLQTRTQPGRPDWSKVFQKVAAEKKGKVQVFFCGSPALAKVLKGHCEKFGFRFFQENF

Sequence of Streptavidin (Streptomyces avidinii) (P22629 whole entry, looked up): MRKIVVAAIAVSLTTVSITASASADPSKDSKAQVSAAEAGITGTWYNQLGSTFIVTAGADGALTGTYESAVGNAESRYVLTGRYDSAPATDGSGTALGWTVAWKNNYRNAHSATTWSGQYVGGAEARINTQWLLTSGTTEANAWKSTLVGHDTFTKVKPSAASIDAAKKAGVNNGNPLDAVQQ
Sequence of Torsin-1A (Homo sapiens) (O14656 whole entry, looked up): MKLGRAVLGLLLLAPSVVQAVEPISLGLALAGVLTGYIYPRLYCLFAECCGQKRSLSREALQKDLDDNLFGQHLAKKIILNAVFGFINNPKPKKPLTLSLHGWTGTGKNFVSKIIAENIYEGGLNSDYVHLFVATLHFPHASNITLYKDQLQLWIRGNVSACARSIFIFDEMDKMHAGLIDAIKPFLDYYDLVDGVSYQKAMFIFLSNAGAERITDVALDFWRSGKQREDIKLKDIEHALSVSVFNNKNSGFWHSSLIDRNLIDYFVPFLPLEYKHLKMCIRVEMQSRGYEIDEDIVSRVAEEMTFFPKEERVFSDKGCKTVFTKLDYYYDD
Sequence of NADPH oxidase 4 (Homo sapiens) (Q9NPH5 whole entry, looked up): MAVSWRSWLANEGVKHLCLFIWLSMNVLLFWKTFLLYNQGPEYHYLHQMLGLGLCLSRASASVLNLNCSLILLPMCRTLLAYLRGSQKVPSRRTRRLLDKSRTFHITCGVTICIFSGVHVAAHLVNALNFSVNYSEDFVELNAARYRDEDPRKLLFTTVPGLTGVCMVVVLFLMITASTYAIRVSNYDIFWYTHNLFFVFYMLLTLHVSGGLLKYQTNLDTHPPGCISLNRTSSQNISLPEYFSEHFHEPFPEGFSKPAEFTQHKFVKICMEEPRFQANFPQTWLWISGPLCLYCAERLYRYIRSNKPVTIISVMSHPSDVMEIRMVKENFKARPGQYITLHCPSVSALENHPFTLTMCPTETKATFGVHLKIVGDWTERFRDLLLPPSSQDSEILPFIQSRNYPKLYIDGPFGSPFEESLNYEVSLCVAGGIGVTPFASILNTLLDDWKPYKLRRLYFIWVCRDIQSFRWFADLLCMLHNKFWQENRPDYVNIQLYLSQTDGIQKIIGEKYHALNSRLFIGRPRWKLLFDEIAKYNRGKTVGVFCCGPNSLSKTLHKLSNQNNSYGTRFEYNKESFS
Sequence of NADPH oxidase 2 (Homo sapiens) (P04839 whole entry, looked up): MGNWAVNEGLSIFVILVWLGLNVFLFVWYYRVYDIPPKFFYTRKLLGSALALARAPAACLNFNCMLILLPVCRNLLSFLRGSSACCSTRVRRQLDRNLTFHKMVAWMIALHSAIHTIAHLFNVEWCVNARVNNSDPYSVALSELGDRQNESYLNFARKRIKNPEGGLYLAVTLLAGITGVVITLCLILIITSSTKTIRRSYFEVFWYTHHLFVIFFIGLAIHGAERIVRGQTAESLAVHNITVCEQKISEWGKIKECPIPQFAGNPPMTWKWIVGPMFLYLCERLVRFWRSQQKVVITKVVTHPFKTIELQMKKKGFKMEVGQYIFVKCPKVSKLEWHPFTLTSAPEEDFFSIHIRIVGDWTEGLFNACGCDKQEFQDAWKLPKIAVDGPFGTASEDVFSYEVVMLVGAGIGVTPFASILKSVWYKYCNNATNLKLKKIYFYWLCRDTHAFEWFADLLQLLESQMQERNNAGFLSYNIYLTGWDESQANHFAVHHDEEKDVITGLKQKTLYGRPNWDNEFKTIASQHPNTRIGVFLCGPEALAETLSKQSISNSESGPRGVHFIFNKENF

Take `CCOC(=O)[C@H](CC(C)C)NC(=O)CCC1CC(OC(=O)NCc2cccc3ccccc23)CC2(CCCC(COC(=O)NCCc3ccccc3OC)O2)O1` (stereo not given in full): the composite z-score in assay [1] is -0.0588; in [6], 0.556; in assay [7] it was -0.217; with Torsin-1A (Homo sapiens) [8], 0.203; with Torsin-1A (Homo sapiens) [9], 0.408; in [10] it was 1.07. Moreover, in [12], the composite z-score is -0.147. Further, the z-score in assay [2] is -1.86 (inactive); in [3] it was 0.6 (inactive); in assay [4] it was -0.44 (inactive); in assay [5], 0.0744 (inactive); in assay [11], -0.596 (inactive); in assay [13] it was -1.28 (inactive). Moreover, the z-score was -0.0901 (inactive) in [14]; -0.868 (inactive) in assay [15]; 0.298 (inactive) in assay [16]; 0.0059 in assay [17]; 0.527 (inactive) in assay [18]; 0.69 (inactive) in assay [19]. Besides, the z-score in assay [20] came to 1.02.

`CC(C)c1ccc(NN2C(C(O)c3ccc4c(c3)OCO4)C=CC3C(=O)N(c4ccccc4)C(=O)C32)cc1` (stereo not given): the composite z-score was 0.268 in [1]; 2.14 in assay [6]; 0.125 in [7]; -0.0945 with Torsin-1A (Homo sapiens) [8]; 1.04 in the assay with Torsin-1A (Homo sapiens) [9]; 0.397 in assay [10]. For the same compound, the composite z-score in assay [12] is -0.0593. The z-score in assay [2] was -0.0997 (inactive); in [3], -0.505 (inactive); in assay [4], 0.629 (inactive); in [5], -0.0824 (inactive); in assay [11], -0.481 (inactive); in assay [13], 1.76 (inactive). For the same compound, the z-score was 1 (inactive) in assay [14]; 0.126 (inactive) in assay [15]; 0.778 (inactive) in [16]; -0.467 in assay [17]; -0.488 (inactive) in assay [18]; -0.912 (inactive) in [19]. In addition, the z-score in assay [20] was -0.752.

On to `C=CCOC(=O)[C@H]1[C@@H]2C(=O)O[C@@H](c3ccccc3)[C@@H](c3ccccc3)N2[C@@H](c2ccc(OCCOC(=O)[C@H]3C[C@H]4C(=O)N5CCC[C@H]5C(=O)N4[C@H]3c3cccc(OCCO)c3)cc2)[C@]12C(=O)Nc1ccc(I)cc12`, for which the composite z-score in assay [1] worked out at 1.83; in assay [6], 2.76; in assay [7], 1.17; with Torsin-1A (Homo sapiens) [8], 1.95; in the assay with Torsin-1A (Homo sapiens) [9], 2.23; in [10], 2.08. The compound further had a composite z-score in assay [12] of 1.72. The z-score in assay [2] is 0.156 (inactive); in assay [3], -0.315 (inactive); in assay [4], -0.134 (inactive); in assay [5], 0.437 (inactive); in assay [11] it was -0.709 (inactive); in assay [13] it was 0.491 (inactive). Also, the z-score was 0.641 (inactive) in assay [14]; -2.53 (inactive) in assay [15]; 0.131 (inactive) in assay [16]; -0.0041 in [17]; -0.669 (inactive) in assay [18]; 0.165 (inactive) in assay [19]. This compound registered a z-score in assay [20] of 0.261.

For the compound `COc1ccc(COC(=O)NN=C2C[C@@H](O)[C@@H](O)[C@@H]3[C@@H]4C(=O)N(Cc5ccc6c(c5)OCO6)C(=O)[C@@H]4CC[C@@H]23)cc1`, the composite z-score in assay [1] was 0.0183; in assay [6] it was 1.09; in [7], 0.0028; with Torsin-1A (Homo sapiens) [8] it was -1.15; in the assay with Torsin-1A (Homo sapiens) [9], -0.686; in assay [10], -1.07. The compound also came in with a composite z-score in assay [12] of 1.15. In addition, the z-score is -0.797 (inactive) in assay [2]; 0.786 (inactive) in [3]; 1.61 (inactive) in assay [4]; -0.41 (inactive) in assay [5]; 0.306 (inactive) in assay [11]; 11.8 (active) in assay [13]. In addition, the z-score is 0.801 (inactive) in assay [14]; 0.819 (inactive) in [15]; -1.17 (inactive) in assay [16]; 1.27 in [17]; -0.377 (inactive) in assay [18]; 0.343 (inactive) in assay [19]. In [20], this compound registered a z-score of 0.964.

Take `COc1ccc(O[C@H]2C=C[C@@H](c3ccccc3)O[C@@H]2COC(=O)CCC(C)=NO[C@H](C)c2cn([C@@H]3COC[C@H]3O)nn2)cc1`: the composite z-score in assay [1] is 0.276; in assay [6], 2.18; in assay [7], -0.103; with Torsin-1A (Homo sapiens) [8], 0.249; with Torsin-1A (Homo sapiens) [9] it was 0.419; in assay [10], 0.754. Besides, in assay [12], the composite z-score was -0.0501. For the same compound, the z-score in [2] was -3.36 (inactive); in assay [3], -1.39 (inactive); in assay [4], 5.66 (inactive); in [5] it was 0.867 (inactive); in [11], 0.451 (inactive); in assay [13], 5.05 (inactive). Besides, the z-score in assay [14] is 0.0624 (inactive); in assay [15] it was 1.63 (inactive); in assay [16], -0.908 (inactive); in assay [17] it was 0.607; in assay [18], -4.13 (inactive); in assay [19], -0.691 (inactive). Also, the z-score in [20] is -4.98.
